The source of these data is the supplement of paper PMC6853941.

This assay deals with MCF10A. The assay is described as follows: perturbation Mahalanobis distance of morphological profile vs DMSO controls (Mahalanobis distance (SD units)); higher = stronger morphological change, active = 7 or more. The note with it: 72 h. On the procedure:
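MCF10A cells were seeded onto drugs dispensed acoustically into 384-well plates, using one dose per drug chosen from its human peak plasma concentration, and incubated for 72 h at 37 °C. Cells were stained for DNA, tubulin and mitochondria and imaged; 78 CellProfiler features were extracted, plate-normalised and compared with DMSO wells.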

Setting [1] is: screen batch: Batch1_Mahalanobis_Distance.
Where [2] appears, read: screen batch: Batch2_Mahalanobis_Distance.

Molecules are shown by their SMILES. Values without a mark were called inactive.

Take `CCC(CC)O[C@@H]1C=C(C(=O)O)C[C@H](N)[C@H]1NC(C)=O` [Oseltamivir Acid] (6.45 µM): the “perturbation Mahalanobis distance” value runs as follows: under setting [1], 2.37; under setting [2], 3.03.

With `CCOC(=O)C(C)(C)Oc1ccc(Cl)cc1` [Clofibrate] (325.5 µM), the “perturbation Mahalanobis distance” value was 6.08 under setting [1] and 2.81 under setting [2].

`CCCCc1oc2ccc(NS(C)(=O)=O)cc2c1C(=O)c1ccc(OCCCN(CCCC)CCCC)cc1` [Dronedarone] (1.3 µM): the “perturbation Mahalanobis distance” value was 3.58 under setting [1] and 2.07 under setting [2].

In the case of `O=[N+]([O-])c1cnc(CO)n1CCO` [Hydroxymetronidazole] (58.4 µM), the “perturbation Mahalanobis distance” value reads like this: under setting [1], 2.36; under setting [2], 3.44.

Consider `CN1C[C@H]2c3ccccc3Oc3ccc(Cl)cc3[C@@H]2C1` [Asenapine] (0.07 µM), for which the “perturbation Mahalanobis distance” value reads like this: under setting [1], 2.56; under setting [2], 2.47.

In the case of `CC12CCC(=O)C=C1C=CC1C2CCC2(C)C1CCC21CCC(=O)O1` (stereo not given) [Canrenone] (3 µM), the “perturbation Mahalanobis distance” value runs as follows: under setting [1], 3.06; under setting [2], 3.02.

With `CC(C)C(=O)Nc1ccc([N+](=O)[O-])c(C(F)(F)F)c1` [Flutamide] (27.2 µM), the “perturbation Mahalanobis distance” value is 4.39 under setting [1] and 6.63 under setting [2].

For the compound `Nc1nc2ccc(OC(F)(F)F)cc2s1` [Riluzole] (4.3 µM), the “perturbation Mahalanobis distance” value is 2.51 under setting [1] and 3.82 under setting [2].

Consider `NNC(=O)c1ccncc1` [Isoniazid] (73.5 µM), for which the “perturbation Mahalanobis distance” value reads like this: under setting [1], 6.37; under setting [2], 2.59.

For the compound `C#CCN(C)Cc1ccccc1` [Pargyline] (1.9 µM), the “perturbation Mahalanobis distance” value reads like this: under setting [1], 3.93; under setting [2], 3.63.

For `CC(=O)O.C[C@H](N)C(=O)O.NCCCC[C@H](N)C(=O)O.N[C@@H](CCC(=O)O)C(=O)O.N[C@@H](Cc1ccc(O)cc1)C(=O)O` [Glatiramer Acetate] (50 µM), the “perturbation Mahalanobis distance” value reads like this: under setting [1], 2.19; under setting [2], 2.3.

Turning to `CC(C)NCC(O)COc1ccc(CC(N)=O)cc1` (stereo not given) [Atenolol] (18.8 µM), the “perturbation Mahalanobis distance” value by setting is: under setting [1], 2.37; under setting [2], 2.25.

As to `c1ccc([C@H]2CN3CCSC3=N2)cc1` [Levamisole] (11.7 µM), the “perturbation Mahalanobis distance” value reads like this: under setting [1], 2.32; under setting [2], 2.52.

For the compound `Clc1ccc(C(c2ccccc2Cl)C(Cl)Cl)cc1` (stereo not given) [Mitotane] (62.5 µM), the “perturbation Mahalanobis distance” value is 3.41 under setting [1] and 4.02 under setting [2].

For `CNNCc1ccc(C(=O)NC(C)C)cc1` [Procarbazine] (13.6 µM), the “perturbation Mahalanobis distance” value under setting [1] was 2.07 and the “perturbation Mahalanobis distance” value under setting [2] was 2.28.

In the case of `CN1CCN(CCCN2c3ccccc3Sc3ccc(C(F)(F)F)cc32)CC1` [Trifluoperazine] (0.12 µM), the “perturbation Mahalanobis distance” value under setting [1] is 1.97 and the “perturbation Mahalanobis distance” value under setting [2] was 3.67.

Regarding `Nc1nc(=O)c2ncn(COC(CO)CO)c2[nH]1` [Ganciclovir] (98 µM), the “perturbation Mahalanobis distance” value runs as follows: under setting [1], 3.22; under setting [2], 3.75.

Consider `CC1(C)C[C@@H]1C(=O)N/C(=C\CCCCSC[C@H](N)C(=O)O)C(=O)O` [Cilastatin] (153.4 µM), for which the “perturbation Mahalanobis distance” value runs as follows: under setting [1], 3.43; under setting [2], 3.46.

As to `NC(=O)N[C@@H](CCC(=O)O)C(=O)O` [Carglumic Acid] (68.4 µM), the “perturbation Mahalanobis distance” value under setting [1] was 2.14 and the “perturbation Mahalanobis distance” value under setting [2] is 2.6.

Take `CC1CNc2c(cccc2S(=O)(=O)N[C@@H](CCCN=C(N)N)C(=O)N2CC[C@@H](C)C[C@@H]2C(=O)O)C1` (stereo not given in full) [Argatroban] (6.9 µM): the “perturbation Mahalanobis distance” value under setting [1] was 3.61 and the “perturbation Mahalanobis distance” value under setting [2] was 2.75.

As for `CCCCCCCN(CC)CCCC(O)c1ccc(NS(C)(=O)=O)cc1` (stereo not given) [Ibutilide] (0.08 µM), the “perturbation Mahalanobis distance” value is 2.16 under setting [1] and 2.06 under setting [2].

`O=C1C(CCS(=O)c2ccccc2)C(=O)N(c2ccccc2)N1c1ccccc1` (racemic) [(+/-)-Sulfinpyrazone] (41.84 µM): the “perturbation Mahalanobis distance” value runs as follows: under setting [1], 3.46; under setting [2], 2.61.

Turning to `Clc1ccc2c(c1)C(N1CCNCC1)=Nc1ccccc1O2` [Amoxapine] (9.6 µM), the “perturbation Mahalanobis distance” value by setting is: under setting [1], 2.24; under setting [2], 3.6.

As for `O=C1OCCN1/N=C/c1ccc([N+](=O)[O-])o1` [Furazolidone] (22.2 µM), the “perturbation Mahalanobis distance” value is, setting by setting: under setting [1], 3.46; under setting [2], 3.27.

For the compound `N[C@@H]1CONC1=O` [D-Cycloserine] (98 µM), the “perturbation Mahalanobis distance” value is 7.56 (active) under setting [1] and 9.13 (active) under setting [2].

As to `O=C(CCCCCCC(=O)Nc1ccccc1)NO` [Vorinostat] (9.8 µM), the “perturbation Mahalanobis distance” value runs as follows: under setting [1], 11 (active); under setting [2], 18.4 (active).

On to `O=C(C1CCCCC1)N1CC(=O)N2CCc3ccccc3C2C1` (stereo not given) [Praziquantel] (3.2 µM), for which the “perturbation Mahalanobis distance” value reads like this: under setting [1], 3.15; under setting [2], 3.64.

`OCCN1C[C@H](O)[C@@H](O)[C@H](O)[C@H]1CO` [Miglitol] (45.4 µM): the “perturbation Mahalanobis distance” value reads like this: under setting [1], 1.78; under setting [2], 2.1.

With `COc1ccc(C[C@@H]2c3cc(OC)c(OC)cc3CC[N@+]2(C)CCC(=O)OCCCCCOC(=O)CC[N@@+]2(C)CCc3cc(OC)c(OC)cc3[C@H]2Cc2ccc(OC)c(OC)c2)cc1OC` [Cisatracurium Besylate] (18.1 µM), the “perturbation Mahalanobis distance” value runs as follows: under setting [1], 5.34; under setting [2], 4.5.

In the case of `CCCSc1ccc2nc(NC(=O)OC)[nH]c2c1` [Albendazole] (28.3 µM), the “perturbation Mahalanobis distance” value under setting [1] is 13.8 (active) and the “perturbation Mahalanobis distance” value under setting [2] is 15.4 (active).

On to `O=C1[C@H](CC[C@H](O)c2ccc(F)cc2)[C@@H](c2ccc(O)cc2)N1c1ccc(F)cc1` [Ezetimibe] (0.87 µM), for which the “perturbation Mahalanobis distance” value is 3.59 under setting [1] and 2.59 under setting [2].

Consider `CCC(c1ccccc1)c1c(O)oc2ccccc2c1=O` (stereo not given) [Phenprocoumon] (64.2 µM), for which the “perturbation Mahalanobis distance” value is 2.32 under setting [1] and 3.97 under setting [2].

Consider `Cn1nnc2c(C(N)=O)ncn2c1=O` [Temozolomide] (70.6 µM), for which the “perturbation Mahalanobis distance” value was 3.51 under setting [1] and 2.12 under setting [2].

For `Cc1c(OCC(F)(F)F)ccnc1CS(=O)c1nc2ccccc2[nH]1` (stereo not given) [Lansoprazole] (23 µM), the “perturbation Mahalanobis distance” value is 4.87 under setting [1] and 8.49 (active) under setting [2].

Consider `CCCCC(F)(F)[C@@]1(O)CC[C@H]2[C@@H](CC(=O)[C@@H]2CCCCCCC(=O)O)O1` [Lubiprostone] (64 µM), for which the “perturbation Mahalanobis distance” value was 2.4 under setting [1] and 2.48 under setting [2].

For the compound `OC(c1cc(C(F)(F)F)nc2c(C(F)(F)F)cccc12)C1CCCCN1` (stereo not given) [Mefloquine] (23.8 µM), the “perturbation Mahalanobis distance” value runs as follows: under setting [1], 13.3 (active); under setting [2], 17.1 (active).

For the compound `CN(C)[C@@H]1C(O)=C(C(N)=O)C(=O)[C@@]2(O)C(O)=C3C(=O)c4c(O)cccc4[C@@](C)(O)[C@H]3C[C@@H]12` [Tetracycline] (45 µM), the “perturbation Mahalanobis distance” value is, setting by setting: under setting [1], 4.19; under setting [2], 2.42.

As for `CCN(CC)CCNC(=O)c1c(C)[nH]c(/C=C2\C(=O)Nc3ccc(F)cc32)c1C` [Sunitinib] (0.73 µM), the “perturbation Mahalanobis distance” value is 3.08 under setting [1] and 2.88 under setting [2].

On to `CN/C(=C\[N+](=O)[O-])NCCSCc1csc(CN(C)C)n1` [Nizatidine] (7.5 µM), for which the “perturbation Mahalanobis distance” value reads like this: under setting [1], 2.51; under setting [2], 2.13.

For the compound `Nc1c2c(nc3ccccc13)CCCC2` [Tacrine] (0.25 µM), the “perturbation Mahalanobis distance” value under setting [1] is 2.25 and the “perturbation Mahalanobis distance” value under setting [2] is 2.5.

Consider `CO[C@H]1CC2CC[C@@H](C)[C@@](O)(O2)C(=O)C(=O)N2CCCC[C@H]2C(=O)O[C@H]([C@H](C)C[C@@H]2CC[C@@H](OCCO)[C@H](OC)C2)CC(=O)[C@H](C)/C=C(\C)[C@@H](O)[C@@H](OC)C(=O)[C@H](C)C[C@H](C)/C=C/C=C/C=C/1C` [Everolimus] (0.95 µM), for which the “perturbation Mahalanobis distance” value is, setting by setting: under setting [1], 5.37; under setting [2], 9.89 (active).

As for `CCS(=O)(=O)CCn1c([N+](=O)[O-])cnc1C` [Tinidazole] (192.9 µM), the “perturbation Mahalanobis distance” value is, setting by setting: under setting [1], 2.45; under setting [2], 2.69.

For the compound `OCC(O)COc1ccc(Cl)cc1` (stereo not given) [Chlorphenesin] (83.9 µM), the “perturbation Mahalanobis distance” value under setting [1] was 2.63 and the “perturbation Mahalanobis distance” value under setting [2] was 4.

For `CN(C)CC[C@@H](c1ccc(Cl)cc1)c1ccccn1` [Dexchlorpheniramine] (0.15 µM), the “perturbation Mahalanobis distance” value runs as follows: under setting [1], 2.03; under setting [2], 2.67.

`Cc1nnc(C(C)C)n1C1C[C@H]2CC[C@@H](C1)N2CC[C@H](NC(=O)C1CCC(F)(F)CC1)c1ccccc1` (stereo not given in full) [Maraviroc] (11.35 µM): the “perturbation Mahalanobis distance” value reads like this: under setting [1], 2.84; under setting [2], 2.67.

For the compound `O=c1ncnc2[nH][nH]cc1-2` [Allopurinol] (139.6 µM), the “perturbation Mahalanobis distance” value was 2.93 under setting [1] and 2.89 under setting [2].

With `Cc1nc(-c2ccc(OCC(C)C)c(C#N)c2)sc1C(=O)O` [Febuxostat] (178 µM), the “perturbation Mahalanobis distance” value is 2.73 under setting [1] and 3.22 under setting [2].

As for `CO[C@@H]1[C@@H](OC(N)=O)[C@@H](O)[C@H](Oc2ccc3c(=O)c(NC(=O)c4ccc(O)c(CC=C(C)C)c4)c(O)oc3c2C)OC1(C)C` [Novobiocin] (90.8 µM), the “perturbation Mahalanobis distance” value is, setting by setting: under setting [1], 5.81; under setting [2], 6.6.

As to `CCn1cc(C(=O)O)c(=O)c2cc(F)c(N3CCNCC3)nc21` [Enoxacin] (62.4 µM), the “perturbation Mahalanobis distance” value was 7.28 (active) under setting [1] and 4.85 under setting [2].

Consider `c1cnc2cc3c(cc2n1)C1CNCC3C1` [Varenicline] (0.24 µM), for which the “perturbation Mahalanobis distance” value is, setting by setting: under setting [1], 2.52; under setting [2], 2.29.

Consider `OC(CCCN1CCCCC1)(c1ccccc1)c1ccccc1` [Diphenidol] (2.6 µM), for which the “perturbation Mahalanobis distance” value was 2.49 under setting [1] and 3.04 under setting [2].

As for `CO[C@H]1/C=C/O[C@@]2(C)Oc3c(C)c(O)c4c(c3C2=O)C2=NC3(CCN(CC(C)C)CC3)NC2=C(NC(=O)/C(C)=C\C=C\[C@H](C)[C@H](O)[C@@H](C)[C@@H](O)[C@@H](C)[C@H](OC(C)=O)[C@@H]1C)C4=O` [Rifabutin] (0.89 µM), the “perturbation Mahalanobis distance” value under setting [1] is 6.13 and the “perturbation Mahalanobis distance” value under setting [2] is 3.99.

For `CN(C)C(=N)N=C(N)N` [Metformin] (38.4 µM), the “perturbation Mahalanobis distance” value runs as follows: under setting [1], 1.76; under setting [2], 1.8.

`Nc1nnc(-c2cccc(Cl)c2Cl)c(N)n1` [Lamotrigine] (54.6 µM): the “perturbation Mahalanobis distance” value is, setting by setting: under setting [1], 2.15; under setting [2], 2.9.

In the case of `CN1C(=O)CC(c2ccccc2)C1=O` (stereo not given) [Phensuximide] (52.9 µM), the “perturbation Mahalanobis distance” value was 3.2 under setting [1] and 2.78 under setting [2].
